Screens from PubChem.
This is a sample that favours compounds with a hit; in the whole collection about 2.4% have one here.
Insulin prom inh = TRM-6 insulin promoter activity inhibition. TRM-6 cells (human fetal islet line), insulin promoter-eGFP reporter, imaging; reporter expression induced with tamoxifen. inhibition, % at 2 µM. 0.9% of 130,000 active. AID 1273;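 active means inhibition above the mean plus 3 SD, with well images judged a real hit on visual review, cut at about 60% in these data, passing the limit was not always enough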
PGE2 EP2 inh = EP2 receptor (human) inhibition; C6 glioma cells expressing human EP2, cAMP TR-FRET; cells stimulated with saturating PGE2; AID 1422; inhibition, % at 25 µM; P43116; 0.52% of 260,000 active;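 active means percent inhibition above 40 after rounding to a whole number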;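 further: rat C6 glioma host cells with rolipram phosphodiesterase inhibitor present; the protocol text gives 20 µM as final concentration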
Target sequence (P43116 whole entry, looked up): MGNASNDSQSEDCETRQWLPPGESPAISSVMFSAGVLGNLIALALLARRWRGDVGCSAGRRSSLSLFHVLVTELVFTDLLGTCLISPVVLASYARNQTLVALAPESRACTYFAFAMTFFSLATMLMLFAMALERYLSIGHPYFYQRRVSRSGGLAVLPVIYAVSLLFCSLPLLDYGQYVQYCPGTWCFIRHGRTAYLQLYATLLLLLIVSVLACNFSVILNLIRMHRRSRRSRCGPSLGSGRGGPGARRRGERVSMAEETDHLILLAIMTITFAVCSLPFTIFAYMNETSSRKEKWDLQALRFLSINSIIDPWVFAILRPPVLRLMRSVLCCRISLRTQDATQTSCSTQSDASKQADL
EP2 mod = modulators of human EP2 prostaglandin E2 receptor; P43116; EP2-expressing cells, cAMP HTRF FRET, PGE2 co-stimulation; induction, % at 25 µM; 0.83% of 260,000 active;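 active means compounds whose cAMP rise, as percent of the full-agonist control response, exceeds 60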;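 further: rat C6 glioma line stably carrying human EP2 under a CMV promoter; the protocol text gives 20 µM as final concentration; 100% = response of wells given 1 µM PGE2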
S1P4 antag = antagonists of human S1P4 receptor. inhibition, % at 4.98 µM. S1P4-expressing cells, antagonist mode, reporter read-out. AID 1510. O95977. 0.26% of 220,000 active; in the data active means inhibition above about 29%;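 further: 0% = wells stimulated with agonist and 100% = vehicle wells without agonist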
S1P4 agonist = activates the human S1P4 receptor; 0.35% of 220,000 active; O95977; AID 1509; S1P4-expressing cell line, agonist reporter assay; activation, % at 4.98 µM; in the data active means activation above about 11%;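 further: 0% = DMSO vehicle and 100% = reference agonist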
S1P3 antagonist = blocks the human S1P3 receptor; 0.27% of 170,000 active; Q99500; inhibition, % at 4.98 µM; CHO S1P3 NFAT-BLA reporter, FRET fluorescence, antagonist mode;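 active means inhibition above the plate cutoff, the mean inhibition of test wells on that plate plus 3 SD, cut at about 28% in these data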;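 further: cells challenged with S1P at its EC80 of 0.8 µM; blue over green emission ratio from cleaved BLA substrate after 4 h stimulation; 0% = S1P-stimulated wells and 100% = unstimulated DMSO-only wells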
* = called active by the depositor; nt = no result given; ! = not active in a repeat.

SMILES	Insulin prom inh	PGE2 EP2 inh	EP2 mod	S1P4 antag	S1P4 agonist	S1P3 antagonist
CC1(c2ccccc2)CC(C)(C)N2C(=O)Cc3cccc1c32 (stereo unspecified)	18	5	62*	13	0	1
COc1ccc(C(=O)C[n+]2ccccc2C)cc1	39	6	11	-5	-1	19
CCc1cc2c(C)ccc(C)c2nc1SCC(=O)OC	nt	16	87*	nt	nt	nt
COc1cc(C(=O)Nc2ccccc2N2CCN(C(=O)C(C)C)CC2)cc(OC)c1OC	nt	6	7	nt	nt	nt
Cc1ccc(N2C(=O)/C(=C3/Sc4ccccc4N3C)SC2=S)cc1	nt	11	3	nt	nt	nt
O=C(Nc1ccc([N+](=O)[O-])cc1)Nc1nc(-c2ccc(Cl)s2)cs1	78*	15	-48	-25	1	-9
COc1ccccc1NC(=O)C1=C(C)NC2=C(C(=O)CC(C)(C)C2)C1c1cccs1 (stereo unspecified)	nt	15	63*	nt	nt	nt
Cc1ccc(NC(=O)CSc2nc3ccccc3n2CC(=O)N2CCCC2)cc1C	nt	9	-14	nt	nt	nt
O=C1c2ccccc2C(=O)c2c(Nc3ccc(CCO)cc3)ccc(O)c21	nt	5	-27	1	0	-12
COc1ccc(N(C)S(=O)(=O)c2cccc(C(=O)Nc3nc4ccccc4[nH]3)c2)cc1	71*	8	-79	-8	0	-11
O=C(CSc1ncnc2sc3c(c12)CCCC3)Nc1cccc(Cl)c1Cl	nt	18	12	nt	nt	nt
CN1CCN(c2ccccc2NC(=O)c2ccc(F)cc2)CC1	nt	1	-17	-7	1	-2
Cc1ccc(C)c2[nH]c(=O)c(CN(Cc3ccccc3)C(c3nnnn3Cc3ccco3)C(C)C)cc12 (stereo unspecified)	nt	5	-33	nt	nt	nt
CN(C)/C=C/C(=O)c1cnc(-c2ccc(Cl)cc2)s1	-73	6	-67	-2	0	-9
COc1ccc(Cn2c(CCC(=O)O)nc3cccnc32)cc1	-29	9	-2	-2	-1	-24
CCOc1cc(C2NC(=O)NC(C)=C2C(=O)OC)ccc1OC (stereo unspecified)	nt	12	7	nt	nt	nt
O=C(O)c1ccccc1CSc1nnc2c(n1)[nH]c1ccccc12	nt	15	61*	-10	2	-15
O=C(Cn1ncc(N2CCCC2)c(Cl)c1=O)c1ccc(Cl)cc1	-10	7	-10	-18	1	3
O=C(CCn1ncc2ccccc21)N1CCn2cc(C(F)(F)F)nc2C1	nt	nt	1	nt	nt	nt
COc1cccc(/C=N/N2C(=O)C3C4c5ccccc5C(c5ccccc54)C3C2=O)c1OC (stereo unspecified)	30	6	28	7	13*	nt
S=C(NCCc1ccccc1)Nc1cccc2cnccc12	73*	7	-76	-15	2	23
Cc1ccc(C)n1-c1ccc(N2CCOCC2)cc1	-15	12	0	19	1	-11
CN1C(CC(=O)Nc2ccc(Cl)cc2Cl)c2ccccc2CC1(C)C (stereo unspecified)	nt	8	61*	1	1	9
Cc1cc2cc3c(cc2n2c(=O)n(CC(=O)NC4CC4)nc12)OCO3	nt	6	-2	nt	nt	nt
COC(=O)c1ccccc1NC(=O)C12CC3CC(C1)CC(n1cnc(Cl)n1)(C3)C2	-33	12	62*	-5	-1	nt
SMILES	Insulin prom inh	PGE2 EP2 inh	EP2 mod	S1P4 antag	S1P4 agonist	S1P3 antagonist
CC(=O)Nc1cccc(-c2nc3c(ccc4ccccc43)o2)c1	nt	25	-110	nt	nt	nt
COc1ccc(N2CSC3=C(C#N)C(c4cccc(OC)c4OC)CC(=O)N3C2)cc1 (stereo unspecified)	nt	13	20	-13	-2	99*
O=C(Oc1ccc2[nH]cc(CCN3C(=O)c4ccccc4C3=O)c2c1)c1ccco1	25	13	1	-8	-4	1
C[C@]12CC[C@H](O)C[C@@H]1CC[C@H]1[C@H]2CC[C@]2(C)[C@@H]1CC[C@H]2c1cc(C(F)(F)F)n[nH]1	nt	55*	-19	nt	nt	nt
CCN1/C(=C/c2ccc3cc(C)ccc3[n+]2CC)Sc2ccc(C)cc21	nt	14	-62	nt	nt	nt
O=C(Nc1ccc2nc(-c3ccccc3)[nH]c2c1)c1cccs1	77*	19	-57	8	0	nt
COc1ccc(OC)c(C(=O)CSc2nnc(-c3cccs3)n2C)c1	24	0	6	-21	1	-32
Cc1nnc(Sc2cc(NCCCO)c([N+](=O)[O-])c3nonc23)s1	nt	13	-47	-7	2	27
C/C(N)=C(/C#N)C(=O)COC(=O)c1ccccc1Cc1ccccc1	-42	8	63*	-19	0	5
CCOC(=O)CSc1nnc2c(C)cc3ccccc3n12	nt	10	-35	nt	nt	nt
O=[N+]([O-])c1cccc(-c2csc(N/N=C/c3cccc(O)c3)n2)c1	40	99*	-60	-12	1	-12
Cn1cc(Br)c(C(=O)Nc2sc3c(c2C(N)=O)CCC3)n1	-23	40*	-26	-2	-3	nt
O=C(Cc1ccc([N+](=O)[O-])cc1)N1N=C2CCCCC2C1(O)C(F)(F)F (stereo unspecified)	nt	3	72*	-11	1	-7
COc1ccc(NC(=O)N2CCCC2C(=O)NC(C)C)cc1 (stereo unspecified)	nt	5	-29	nt	nt	nt
C/C(=N\NC(=O)c1ccco1)c1ccc(NC(=O)c2ccccc2)cc1	-10	5	-25	-11	3	8
C=CCn1c(=S)[nH]c2scc(-c3cccs3)c2c1=O	56	63*	-20	-12	-1	1
Cc1ccccc1NC(=O)CSc1nc(N)cc(=O)[nH]1	nt	5	-7	nt	nt	nt
COCCSc1ccccc1C(=O)Nc1ccc(S(=O)(=O)N2CCCCC2)cc1	nt	9	-6	nt	nt	nt
CCOC(=O)c1cc2c(ccn2C)n1Cc1ccccc1C	nt	4	62*	-2	1	-37
CCN(c1ccccc1)S(=O)(=O)c1ccc(Cl)c(NC(=O)Nc2ccc(Cl)cc2C#N)c1	nt	3	61*	-3	0	14
O=C(C[n+]1ccc2ccccc2c1)c1ccc2ccc3ccccc3c2c1	nt	59*	24	nt	nt	nt
Cc1cccc(C)c1N(CC(=O)N1CCN(C)CC1)S(C)(=O)=O	-47	14	64*	-12	-5	-18
O=c1cc(-c2ccccc2Cl)oc2c(NS(=O)(=O)c3cc(Cl)cc(Cl)c3O)ccc(O)c12	-23	45*	8	5	0	-19
CC1CC(C)(C)N2C(=O)C3(Nc4ccccc4S3)c3cccc1c32 (stereo unspecified)	12	5	58	-8	-2	nt
C=CC(O)Cc1c(C)n[nH]c1C (stereo unspecified)	77*	3	37	-9	0	nt
CCOc1ccc(NC(=O)COC(=O)C2CC(=O)N(c3ccc(OC)cc3)C2)cc1 (stereo unspecified)	nt	1	37	nt	nt	nt
CCOP(=O)(c1ccccc1)C(O)c1ccccc1 (stereo unspecified)	3	4	16	-11	0	1
O=C(O)C1=C/C(=C(/c2ccccc2)c2cc(C(=O)O)c(O)c3ccccc23)c2ccccc2C1=O	nt	40*!	3	nt	nt	nt
Cc1ccc2cc(C(c3nnnn3Cc3ccc(F)cc3)N3CCC(C)CC3)c(=O)[nH]c2c1 (stereo unspecified)	nt	25	-9	nt	nt	nt
N=C(N)c1ccc(-c2ccc(-c3ccc(C(=N)N)cc3)o2)cc1	nt	52*	-11	nt	nt	nt
